Test results reported in the supplement of paper PMC11634586.
Where a name gives a salt, the structure may show the parent alone. A number with no mark means an inactive call.

test system: NCI-H1688; experiment: inhibition of cell viability relative to untreated control (fraction); higher = stronger growth inhibition, active = 0.5 or more; conditions: 30 µM; 24 h
Experimental: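 Natural product library (TargetMol, 640 compounds) screened on NCI-H1688 SCLC cells at 30 µM for 24 h; viability by CCK-8 absorbance at 450 nm, normalised to untreated control and expressed as inhibition rate (fraction). Compounds with >50% reduction in viability were selected as hits.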

Compared with `C1=C2CCCN[C@H]2[C@@H]2C[C@H]1[C@H]1CCCCN1C2` [Aloperine], `O=C1CCC[C@@H]2[C@H]3CCCN4CCC[C@@H](CN12)[C@@H]34` [(+)-Matrine] is lower in “inhibition of cell viability” value: 0.311 for the first, 0.176 for the second.

Going from `CNCC(O)c1ccc(O)cc1` (stereo not given) [Synephrine] to `NCC(O)c1ccc(O)cc1` (stereo not given) [Octopamine hydrochloride], the “inhibition of cell viability” value falls from 0.204 to -0.206.

First: C=CCCCCCCCCC(=O)O[C@H]1CC[C@H]2[C@@H]3CCC4=CC(=O)C=C[C@]4(C)[C@H]3CC[C@]12C [Boldenone Undecylenate]
Second: CCC(=O)O[C@H]1CC[C@H]2[C@@H]3CCC4=CC(=O)CC[C@]4(C)[C@H]3CC[C@]12C [Testosterone propionate]
The “inhibition of cell viability” value of the first is lower: -0.203 for the first, -0.173 for the second.

First: CCCCCCCCC(=O)NCc1ccc(O)c(OC)c1 [Nonivamide]
Second: COc1ccc2c3c([nH]c2c1)C(C)=NCC3 [Harmaline]
The “inhibition of cell viability” value of the first is higher: -0.0291 for the first, -0.11 for the second.

First: CC(=O)OC12COC1CC(O)C1(C)C(=O)C(O)C3=C(C)C(O)CC(O)(C(OC(=O)c4ccccc4)C21)C3(C)C (stereo not given) [10-Deacetylbaccatin III]
Second: CN1[C@@H]2C[C@@H](OC(=O)[C@H](CO)c3ccccc3)C[C@H]1[C@@H]1O[C@@H]12 [Scopolamine HBr]
The “inhibition of cell viability” value of the first is higher: 0.454 for the first, -0.0423 for the second.

Compared with `COC(=O)C1=CCCN(C)C1` [Arecoline HBr], `CNC(=O)Oc1ccc2c(c1)[C@]1(C)CCN(C)[C@@H]1N2C` [Physostigmine Salicylate] is higher in “inhibition of cell viability” value: 0.105 for the first, 0.126 for the second.

Going from `CC(=O)O[C@H]1CC[C@H]2[C@@H]3CCC4=CC(=O)CCC4=C3C=C[C@]12C` [Trenbolone acetate] to `C[C@]12CC[C@H](O)CC1=CC[C@@H]1[C@@H]2CC[C@]2(C)C(=O)CC[C@@H]12` [Dehydroepiandrosterone], the “inhibition of cell viability” value rises from -0.43 to 0.0365.

Going from `O=c1cccc2n1C[C@@H]1CNC[C@H]2C1` [Cytisine] to `O=C1C[C@@H]2OCC=C3CN4CC[C@]56c7ccccc7N1[C@H]5[C@H]2[C@H]3C[C@H]46` [Strychnine], the “inhibition of cell viability” value rises from -0.243 to -0.0859.

Going from `C[C@]12CC[C@H](O)C[C@@H]1CC[C@@H]1[C@@H]2CC[C@]2(C)C(=O)CC[C@@H]12` [Epiandrosterone] to `COC1=C[C@]23CCCN2CCc2cc4c(cc2[C@@H]3[C@@H]1O)OCO4` [Cephalotaxine], the “inhibition of cell viability” value rises from -0.0121 to 0.394.

First: C=C[C@H]1CN2CC[C@H]1C[C@H]2[C@H](O)c1ccnc2ccccc12 [Cinchonidine]
Second: c1cc2c(cc1[C@H]1OC[C@H]3[C@@H]1CO[C@@H]3c1ccc3c(c1)OCO3)OCO2 [Sesamin]
The “inhibition of cell viability” value of the first is higher: -0.042 for the first, -0.0637 for the second.

First: COc1ccc2c(c1)[nH]c1c(C)nccc12 [Harmine]
Second: COc1ccc(Cc2nccc3cc(OC)c(OC)cc23)cc1OC [Papaverine hydrochloride]
The “inhibition of cell viability” value of the first is higher: 0.462 for the first, 0.205 for the second.

First: COc1ccc2c(c1OC)CN1CCc3cc4c(cc3C1C2)OCO4 (stereo not given) [Tetrahydroberberine THB]
Second: C[C@H]1O[C@H](O[C@H]2[C@H](O)[C@@H](O)[C@@H](O)[C@H](O)[C@@H]2O)[C@@H](N)C[C@@H]1NC(=N)C(=O)O [Kasugamycin hydrochloride]
The “inhibition of cell viability” value of the first is lower: 0.0966 for the first, 0.294 for the second.

`C[C@@H]1C[C@@H]([C@H](O)CC2CC(=O)NC(=O)C2)C(=O)[C@@H](C)C1` [Actidione] was tested, and the “inhibition of cell viability” value was 0.943 (active).
For `C[C@H]1CCC/C=C/[C@@H]2C[C@H](O)C[C@H]2[C@H](O)/C=C/C(=O)O1` [Brefeldin A], the “inhibition of cell viability” value was 0.704 (active).
With `CC(=O)O[C@H]1C[C@H](O[C@H]2[C@@H](O)C[C@H](O[C@H]3[C@@H](O)C[C@H](O[C@H]4CC[C@@]5(C)[C@H](CC[C@@H]6[C@@H]5C[C@@H](O)[C@]5(C)[C@@H](C7=CC(=O)OC7)CC[C@]65O)C4)O[C@@H]3C)O[C@@H]2C)O[C@H](C)[C@H]1O[C@@H]1O[C@H](CO)[C@@H](O)[C@H](O)[C@H]1O` [Lanatoside C] the “inhibition of cell viability” value was 0.994 (active).
For `CC(C)[C@]12O[C@H]1[C@@H]1O[C@]13[C@]1(O[C@H]1C[C@H]1C4=C(CC[C@@]13C)C(=O)OC4)[C@@H]2O` [Triptolide (PG490)], the “inhibition of cell viability” value was 0.948 (active).
With `COc1cc2c(c(OC)c1OC)-c1ccc(OC)c(=O)cc1[C@@H](NC(C)=O)CC2` [Colchicine] the “inhibition of cell viability” value was 0.84 (active).
With `COc1cc([C@@H]2c3cc4c(cc3[C@@H](O)[C@H]3COC(=O)[C@H]23)OCO4)cc(OC)c1O` [4'-Demethylepipodophyllotoxin] the “inhibition of cell viability” value was 0.568 (active).
